Rows were chosen to be rich in hits. Some 3.5% of all compounds tested hit in one or more screens of this group.
FBW7 act: activators of human E3 ligase FBW7; Q969H0; AlphaScreen FBW7–phospho-cyclin E peptide binding, activator screen; normalized activity (activation), % at 26.1 µM; 650,000 tested, 0.13% active; in the data active means normalized activity above about 1.9%;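 further: purified mutant Fbw7 with reduced substrate affinity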
MITF inh: blocks human microphthalmia-associated transcription factor; inhibition, % at 2.6 µM; AlphaScreen MITF homodimerization, bead proximity signal; AID 1259374; 650,000 tested, 0.91% active; in the data active means inhibition above about 50%;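 further: 0% = vehicle wells with protein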
GPR151 activ: activators of human GPR151 | PathHunter beta-arrestin GPR151 cells, luminescence | activation, % at 11.2 µM | 650,000 tested, 1% active | AID 1508602; in the data active means activation above about 4.9%;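 further: 0% = median of compound wells and 100% = cells with positive control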
TEAD-YAP block: TEAD-YAP interaction inhibition | HEK-TIYL cells, TEAD-Gal4/YAP UAS-luciferase luminescence | inhibition, % at 9.12 µM | 640,000 tested, 1.4% active; in the data active means inhibition above about 32%;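 further: 0% = median of test compound wells and 100% = reference inhibitor wells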
MITF confirm: confirmation of human MITF inhibitors | shares compounds with MITF inh | AlphaScreen MITF homodimerization, biotin/His-MITF beads | inhibition, % at 2.6 µM | 4,700 tested, 16% active | AID 1259372;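 active means inhibition above a cutoff derived from the DMSO control wells, cut at about 28% in these data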;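 further: 0% = MITF dimer wells with DMSO only; inhibitors lower the bead chemiluminescence by keeping MITF from dimerizing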
AlphaScreen intf2: optically interferes with AlphaScreen signal. shares compounds with MITF inh. LysRS AlphaScreen counterscreen, signal interference, triplicate. inhibition, % at 2.6 µM. 4,700 tested, 7.6% active;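 active means inhibition above a cutoff derived from the DMSO control wells, cut at about 30% in these data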
Numbers without * were called inactive; . = not tested or not shown.

SMILES | FBW7 act | MITF inh | GPR151 activ | TEAD-YAP block | MITF confirm | AlphaScreen intf2
COc1ccc(C(=O)N2CCN(Cc3ccc4ccccc4c3)CC2)cc1OC | 0 | 70* | 0 | 38* | 12 | 22
COc1ccc(-n2nc3c(c2NC(=O)c2ccc4c(c2)OCO4)CSC3)cc1 | 0 | 89* | -1 | 18 | -8 | -6
Cc1ccc(S(=O)(=O)N2CCCC2CNC(=O)C(=O)NCCO)cc1 (configuration not stated) | 0 | 4 | 2 | 5 | . | .
O=C(O)c1nn2c(c1Br)NC(c1cccs1)CC2C(F)(F)F (configuration not stated) | 0 | 7 | 0 | -2 | . | .
COCCCNCCOCCOc1c(C)cc(C)cc1Cl | 0 | 52* | -2 | 5 | 5 | 11
Cc1cc(C)n(C(CC(=O)N2CCCCC2)C(=O)O)n1 (configuration not stated) | 0 | -4 | 0 | 6 | . | .
Cc1ccc(C(=O)N/C(=C\c2ccco2)C(=O)NCCCn2ccnc2)cc1 | 0 | 74* | 0 | -8 | 38* | 53*
CCn1c2ccccc2c2cc(CN3CCN(S(=O)(=O)c4ccc(F)cc4)CC3)ccc21 | 0 | 27 | 0 | 7 | . | .
COc1ccccc1CN1CCC(N2CCCCC2)CC1 | 1 | 70* | -1 | 3 | 3 | 21
O=C(CN1CCN(Cc2nc(-c3ccc(F)cc3)cs2)CC1)NCc1ccco1 | 0 | 70* | 1 | -12 | 18 | 4
COc1ccc(CN2CCN(C(=O)c3cccs3)CC2)cc1Br | 0 | 67* | -1 | -9 | 3 | 9
CCc1ccc(OCCCCCn2ccnc2)cc1 | 0 | 53* | 0 | 6 | -5 | -2
CCNC(=O)CC1S/C(=N\N=C2/CCCc3ccccc32)NC1=O (configuration not stated) | 0 | 5 | 1 | -7 | . | .
O=C(CSc1nc(Nc2ccc(F)cc2)c2ccccc2n1)NC1CCCCC1 | 0 | 7 | 2 | 7 | . | .
O=c1c2cnn(-c3ccccc3)c2nc(-c2ccco2)n1-c1cccc(Cl)c1 | 0 | 4 | 1 | 2 | . | .
Fc1cccc(F)c1CNCC1NCCc2ccccc21 (configuration not stated) | 0 | 78* | 1 | 8 | -3 | 9
O=C1c2ccccc2-c2onc3c(N4CCOCC4)cc(NCCO)c1c23 | -1 | 33 | -2 | 15 | . | .
O=C(c1csc(Nc2cccc3ccccc23)n1)N1CCCC1 | 1 | 77* | -1 | 8 | -5 | 13
FC(F)(F)c1ccccc1CN1CCN(Cc2cccnc2)CC1 | 0 | 83* | 1 | -1 | 10 | 22
CCOC(=O)/C(C#N)=C\c1ccc(Br)s1 | 0 | -8 | -1 | 0 | . | .
NC(=O)c1ccccc1NC(=O)COC(=O)CC1CC2CCC1C2 (configuration not stated) | 0 | 6 | 1 | 3 | . | .
COc1ccc(C)cc1S(=O)(=O)N1CCCC(C(N)=O)C1 (configuration not stated) | 0 | 6 | 0 | 1 | . | .
Cc1nc(NCc2ccccn2)c2cc(C)sc2n1 | 0 | 10 | 3 | 12 | . | .
Cc1nc2ccccn2c1-c1ccnn1S(=O)(=O)c1ccc(F)cc1 | 0 | 73* | -1 | -3 | -2 | 2
COc1cccc(C(=O)N2CCN(C3CCN(Cc4ccccc4)CC3)CC2)c1 | 0 | 54* | 0 | -7 | -8 | -10
SMILES | FBW7 act | MITF inh | GPR151 activ | TEAD-YAP block | MITF confirm | AlphaScreen intf2
O=C(CSc1nc2ccccc2n1S(=O)(=O)Cc1ccccc1)c1ccc(Cl)cc1 | 0 | 14 | 0 | 1 | . | .
COc1cccc(CN2CCN(C(=O)c3ccccc3)CC2)c1 | 0 | 60* | 0 | -1 | 8 | 17
O=C(c1ccncc1)N1CCN(Cc2ccccc2F)CC1 | 0 | 78* | -1 | -5 | 3 | 12
Cn1nnnc1SCC(=O)Nc1ccccc1N1CCOCC1 | 0 | 63* | 0 | 3 | 4 | 11
Brc1cccc(OCCn2ccnc2)c1 | 0 | 52* | -1 | 9 | -2 | 7
CC(C)Nc1nc(-c2ccc(Cl)cc2)c(S(C)(=O)=O)cc1C#N | 0 | 58* | 2 | -13 | 14 | 16
O=C(CCc1nnc(-c2ccc3c(c2)OCO3)o1)N1CCC(OCc2ccccc2)CC1 | 1 | 1 | 1 | -58 | . | .
CSc1ccc(CN2CCOc3ccc(CN4CCN(C(C)=O)CC4)cc3C2)cc1 | 0 | 88* | 1 | 37* | 3 | -2
CC1(C)CC(N2COc3c(cc(Cl)c4cccnc34)C2)CC(C)(C)N1 | 0 | 52* | -1 | 40* | 68* | 100*

Compound activity from PubChem BioAssay.
